# Out of some 52,000 compounds screened, about 4,300 (8.3%) were called active. This excerpt belongs to a sample that is enriched for actives. Unmarked numbers belong to inactive results. No stated cut-off is given here; in the data, active means survival mostly below about 52% (no sharp cut-off); inactive means mostly above about 56%.
# Tested on: DeltatarO mutant
# Assay: growth inhibition of S. aureus wild type versus tarO mutant, primary screen, teichoic acid synthesis inhibitors, RN4220, OD600 (AID 463173)
# Details: OD600, 18 h, active compounds read low, screened at 18.75 µg/mL (by protocol)
row,SMILES,survival
1,CCc1cccc(NC(=O)CCC(=O)N2CCSc3ccccc32)c1,57%
2,Cc1ccc(Cn2ccnc2SCC(=O)Nc2nnc(C)s2)cc1,55%
3,COc1ccc(C)cc1NC(=O)CC(=O)Nc1ccc2nc3n(c(=O)c2c1)CCCCC3,89%
4,Cc1nc2cc(-c3ccccc3)nn2c(C)c1CCC(=O)NCCc1ccccc1,54%
5,CCOc1ccc(C(=O)NCCSc2c(C)[nH]c3ccccc23)cc1OCC,56%
6,CCOC(=O)CSc1nc2sc3c(c2c(=O)n1CC)CCCC3,58%
7,CCNC(=O)c1cnc2sc(N3CCCCCC3)nn2c1=O,81%
8,Cc1ccc(Sc2c(C)nn(C(C)(C)C)c2OC(=O)CC(C)C)cc1,-9% (active)
9,Brc1ccc(-c2cc3c(N4CCN(c5ccccc5)CC4)nccn3n2)cc1,194%
10,O=C(Cc1ccc(F)cc1)Nc1nncs1,99%
11,COc1ccc(NC(=O)Cn2c(=O)n(-c3cccc(C)c3)c(=O)c3c2c2cc(C)ccc2n3C)cc1OC,79%
12,CCNC(=O)C1CCN(S(=O)(=O)c2ccc3c(c2)CCCN3C(C)=O)CC1,99%
13,Cn1c(=O)cc(SCC(=O)NCCc2ccc(Cl)cc2)c2cc(Cl)ccc21,75%
14,CCc1ccccc1NC(=O)Nc1cc(C(=O)NCc2ccc(C)cc2)ccc1N1CCCC1,113%
15,Cc1nc(-c2ccc(Cl)cc2)sc1CCNC(=O)C(=O)Nc1ccccc1C#N,80%
16,CCc1ccccc1NC(=O)Cn1c(=O)n(C(C)C)c(=O)c2oc3ccccc3c21,66%
17,CCOC(=O)c1cnc2c(ccc3ccccc32)c1Nc1ccccc1OC,28% (active)
18,O=C(Nc1ccc(-n2nncc2-c2ccccc2)cc1)c1cccc(F)c1,129%
19,CCOc1ccc(-c2cc(CCCC(=O)NCCc3cc(OC)c(OC)c(OC)c3)no2)cc1,43% (active)
20,CC(=O)N1c2ccccc2C(=O)C1N1CCN(c2ccccc2F)CC1 (stereo unspecified),90%
21,CC(=O)c1ccc(NC(=O)c2cc(C)nc3c2c(C)nn3-c2ccc(C)cc2)cc1,102%

row,SMILES,survival
1,Cc1ccc(CN2C(=O)C(O)(CC(=O)c3ccc(C)cc3)c3ccccc32)cc1 (stereo unspecified),65%
2,c1ccc(CCn2nnnc2CN2CCCc3ccccc32)cc1,93%
3,Cn1cc(-c2cc3n(n2)CCC(=O)N3CCCC(=O)Nc2ccccc2Cl)c2ccccc21,-5% (active)
4,COc1ccc(C(CNC(=O)COc2ccc(Cl)c(C)c2)N2CCOCC2)cc1 (stereo unspecified),63%
5,CCn1c(SCC(=O)c2ccc(Br)cc2)nnc1-c1ccncc1,99%
6,Cc1ccc(C(=O)Nc2ccc(S(=O)(=O)N3CCC(c4nc5ccccc5s4)CC3)cc2)cc1,61%
7,Cc1ccc(S(=O)(=O)c2nnn3c2nc(NC2CCCCCC2)c2sccc23)cc1C,-4% (active)
8,FC(F)(F)c1cc(-c2ccccc2)nc2cc(-c3ccccc3)nn12,59%
9,CCSc1nnc(C2CCCN(CC(=O)NC3CCCCC3C)C2)n1CC (stereo unspecified),74%
10,CCN(CC)S(=O)(=O)c1ccc2c(c1)N(CC(=O)NCCCN1CCN(c3cc(Cl)ccc3C)CC1)C(=O)CO2,53%
11,COc1ccc(CCNC(=O)c2ccc3c(c2)N(Cc2cccc(Cl)c2)C(=O)c2ccccc2S3=O)cc1OC (stereo unspecified),94%
12,Cc1cc(C)c(NC(=O)c2cc(S(=O)(=O)NCCC3=CCCCC3)ccc2F)c(C)c1,85%
13,O=C(c1ccc2c(c1)N(Cc1ccc(F)cc1)C(=O)c1ccccc1S2(=O)=O)N1CCN(Cc2ccccc2)CC1,72%
14,Cc1ccc(NC(=O)N2CCc3cc(S(=O)(=O)N4CCC(C)CC4)ccc32)cc1F,105%
15,Cc1cc(N2CCN(C)CC2)nc2ccc(NC(=O)c3ccc(C(C)(C)C)cc3)cc12,-3% (active)
16,Cc1ccc(CNC(=O)C(=O)NCC(c2cccnc2)N2CCN(c3ccc(F)cc3)CC2)cc1 (stereo unspecified),73%
17,COc1cccc(C2=CC(c3ccc(OC)c(OC)c3OC)n3ncnc3N2)c1 (stereo unspecified),91%
18,COC(=O)C1(C(C)C)NC(c2ccccc2OC)C2C(=O)N(C)C(=O)C21 (stereo unspecified),84%
19,COc1ccc(NC(c2nnc(-c3ccccc3)o2)c2ccccc2F)cc1Cl (stereo unspecified),59%
20,C=C(C)Cn1c(SCC(=O)c2ccc(Br)cc2)nc2sc3c(c2c1=O)CCCC3,50%
21,CC1=CC(C)(C)N(CC(=O)c2ccccc2)c2ccc(C)cc21,97%

row,SMILES,survival
1,CN(C)c1ccc(CNC(=O)c2ccc3nc(CCc4ccccc4)oc3c2)cc1,93%
2,COc1ccc(OCCn2c(C3CC(=O)N(c4ccc(F)cc4)C3)nc3ccccc32)cc1 (stereo unspecified),59% (active)
3,O=C(Cc1ccc(NC(=O)N2CCCCc3ccccc32)cc1)Nc1ccccc1Br,73%
4,CC1=C(c2ccc(C(C)C)cc2)S(=O)(=O)N=C1N1CCN(c2ccc(F)cc2)CC1,74%
5,O=C(c1ccc(F)cc1)n1nc(-c2cccnc2)nc1NCc1ccccc1,71%
6,COc1cc2c(cc1OC)C(COc1cc(C)cc(C)c1)N(C(=O)c1ccc(S(=O)(=O)N3CCCC3)cc1)CC2 (stereo unspecified),73%
7,Cc1ccc(-n2nc3ccc(NC(=O)c4cc5ccccc5o4)cc3n2)cc1,70%
8,Cc1ccnc(NS(=O)(=O)c2ccc(NC(=O)c3nc(SC(C)C)ncc3Cl)cc2)n1,58%
9,COc1cccc(CNC(=O)c2ccc3oc(=O)n(Cc4ccccc4)c3c2)c1,-1% (active)
10,CCn1c(C(=O)NCc2ccc(OC)cc2)cc2sc(Cl)cc21,41% (active)
11,O=C(Cn1c(SCCOc2ccccc2)nc2ccccc21)N1CCOCC1,47%
12,CCc1ccc(NC(=O)CC2C(=O)N(c3ccc(OC)cc3)C(=O)N2Cc2ccc(OC)cc2)cc1 (stereo unspecified),100%
13,Cc1ccc(CCNc2nc3ccccc3c3nc(-c4ccccc4)nn23)cc1,44% (active)
14,Cc1cccc(-n2c(SCC(N)=O)nc3ccccc3c2=O)c1,90%
15,Cc1cccc(N(C)S(=O)(=O)c2cc3[nH]c(=O)c(=O)[nH]c3cc2C)c1,88%
16,COC(=O)c1cc(NC(=O)CCc2c(C)nc3cc(-c4ccccc4)nn3c2C)cc(C(=O)OC)c1,118%
17,O=C(c1cc(-c2ccccc2O)on1)N1CCCCC1,40% (active)
18,CCCCOc1ccc(C(=O)NCCc2csc(-c3cccc(F)c3)n2)cc1,96%
19,Cc1cccc(NC(=O)C2CCCN(S(=O)(=O)c3cccc4nonc34)C2)c1 (stereo unspecified),92%

# Reference: PubChem BioAssay AID463173 (ICCB-Longwood Screening Facility, Harvard Medical School, 2010)
